Bioassay records (PubChem BioAssay)
L3MBTL1 inh = blocks human L3MBTL1 | Q9Y468 | AlphaScreen L3MBTL1–H3K9me1 peptide binding | Potency, µM (highest dose often 57.1 µM), without a hit: at the top dose activity, negative = inhibition, usual class: inhibitors | 230,000 compounds, 0.66% hits; further: on the % scale 0 is the no-effect control and ±100 the full control effect; nearly all actives have a fitted effect of over 60% in size
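First, the protein-peptide complex forms for 30 min at room temperature (L3MBTL1 50 nM, biotinylated H3K9me1 peptide 75 nM). Next, compounds are pin-transferred and incubated 30 min. Finally, AlphaScreen beads are added and read after 30 min.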
G9a block = blocks human histone lysine methyltransferase G9a | G9a H3K9 monomethylation, AlphaScreen, 2 h | 350,000 compounds, 8.8% hits | Q96KQ7 | AID 504332 | Potency, µM (doses to about 102 µM), for inactives: at the highest dose activity, negative = inhibition, most hits filed as inhibitors; further: on the % scale 0 is the no-effect control and ±100 the full control effect; nearly all actives have a fitted effect of over 75% in size
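Readings reflect AlphaScreen signal from monomethyl-H3K9 antibody detection. HMT at 20 nM; substrate b-H3K9 500 nM; cofactor SAM 20 uM; 2 h RT reaction; compounds tested as titrations in qHTS with 15 min preincubation.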
BAZ2B block = inhibitors of human BAZ2B bromodomain. Q9UIF8. AlphaScreen BAZ2B-H3K14Ac peptide displacement. Potency, µM (top dose mostly 114 µM), for inactives: at the top dose activity change, negative = inhibition, most hits filed as inhibitors. 360,000 compounds, 4.4% hits. AID 504333; further: on the % scale 0 is the no-effect control and ±100 the full control effect; nearly all actives have a fitted effect of over 60% in size
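Compounds, titrated to a top concentration of 110 uM, were incubated 30 min at room temperature with preformed BAZ2B/acetyl-K14 H3 peptide complex (50 nM each). Proximity signal was measured by AlphaScreen after 20 min with beads.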
JMJD2A Tudor = JMJD2A Tudor domain (human) inhibition; O75164; AID 504339; AlphaScreen JMJD2A-Tudor / H3K4me3 peptide binding; Potency, µM (top dose mostly 114 µM), without a hit: at the top dose activity change, negative = inhibition, actives largely listed as inhibitors; 390,000 compounds, 4.4% hits; further: on the % scale 0 is the no-effect control and ±100 the full control effect; nearly all actives have a fitted effect of over 50% in size
Sfp PPTase inh = blocks B. subtilis Sfp PPTase activity. Biochemical Sfp PPTase activity, qHTS. Q9F4F7. 310,000 compounds, 3.5% hits. Potency, µM, without a hit: largest response in the series, negative = inhibition, hits mostly inhibitors. AID 1490;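 further: the enzyme is Sfp with the accession as filed and its product quenches rhodamine fluorescence; 0% = enzyme reaction without inhibitor and -100% = no enzyme wells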
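Fluorescence-quenching assay with 15 nM Sfp, 5 uM rhodamine-CoA and 12.5 uM BHQ-2-labelled ybbR peptide in pH 7.6 Hepes/MgCl2 buffer. Enzyme was pre-incubated with compound for 15 min at room temperature. Rate was taken from the 30-min fluorescence change (525/598 nm).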
HP1b chromo inh = HP1-beta chromodomain-methylated histone interaction inhibition; P83916; AlphaScreen HP1-beta / biotin-H3K9me3 peptide binding; Potency, µM (doses to about 114 µM), for inactives: at the highest dose activity change, negative = inhibition, hits mostly inhibitors; 390,000 compounds, 0.56% hits; further: nearly all actives have a fitted effect of over 70% in size
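Compound inhibition of the preformed complex between 50 nM HP1-beta and 50 nM biotinylated H3K9me3 peptide was read by AlphaScreen. Buffer was PBS pH 7.4 with 0.01% Tween-20. Incubations ran 30 min at room temperature, with 10 ug/mL donor/acceptor beads.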
* marks the source's active call; other numbers are inactive results; ? = inconclusive; / = no result shown; ! = a repeat was not active; [ ] = dose if it differs, or a comment. Sampled rows, rich in hits. Any-hit rate of the full collection: about 12%. The call rests on the fitted dose curve; in most records, active means well fitted curve in the direction sought with a large enough effect; inconclusive means small, poorly fitted or top-dose-only effect, or another doubt; inactive means no such curve, though single readings can be large; an effect the other way counts as inactive or inconclusive. Potency means the concentration at half of the fitted maximal effect.

SMILES	L3MBTL1 inh	G9a block	BAZ2B block	JMJD2A Tudor	Sfp PPTase inh	HP1b chromo inh
Cc1nnc(Cn2cnc3c2c(=O)n(C)c(=O)n3C)o1	/	1%	6%	6%	-4%	39%
COc1ccc(C(=O)N2CCC3(CCCN(c4ccncc4)C3)CC2)cc1	/	?	/	/	6%	/
COc1ccc(CC(=O)Nc2ccc3nc(C)sc3c2)cc1OC	6%	20µM*	-4%	-6%	-8%	36%
NS(=O)(=O)c1ccc(N/N=C/C=C/c2ccccc2[N+](=O)[O-])cc1	/	32µM*	?	?	9%	?
FC(F)(F)c1ccccc1-n1c(-c2ccco2)n[nH]c1=S	-3%	16µM*	-2%	-30%	11%	49%
COc1cccc(CN(C(=O)c2ccc(C(C)(C)C)cc2)C2CCS(=O)(=O)C2)c1 (stereo not drawn)	/	-7%[59 µM]	-9%	-33%	/	-4%
CN1CCN(c2ncc3nc(-c4ccccc4)c(=O)n(Cc4cccs4)c3n2)CC1	/	26%[0.501 µM]	/	/	5%	/
CCOC(=O)c1c(NC(=O)Cn2cnc([N+](=O)[O-])n2)sc2c1CCC(C)C2 (stereo not drawn)	0%	3%[0.501 µM]	-32%	-6%[57.1 µM]	1%	20%
O=C(Nc1nc(-c2cc3ccccc3oc2=O)cs1)c1ccco1	9%	35µM*	?	-30%	-20%	27%
Cc1cccc(CN2CCCC(C(=O)N3CCc4ccccc4C3)C2)c1 (stereo not drawn)	/	13µM*	50µM*	1%	-19%	26%
CCNC(=S)Nc1ccc(C)c(S(=O)(=O)Nc2ccccc2OC)c1	-2%	/	-20%	-7%	3%	23%
CC(=O)Nc1ccc(S(=O)(=O)N2CCN(S(=O)(=O)c3c(F)cccc3F)CC2)cc1	/	/	/	-12%	/	/
Cc1ccc(/C=N/n2c(-c3ccccc3)n[nH]c2=S)cc1	-9%	1.1µM*	-28%	79µM*	-1%	31%
C=CCn1c(-c2csc(-c3ccccc3)n2)n[nH]c1=S	/	1.8µM*	1%	-18%	-25%	34%
Cc1ccc(S(=O)(=O)N2CCN(c3nc(-c4ccc(F)cc4)nc4cc(Cl)ccc34)CC2)cc1	/	/	/	-8%	/	30%
COCCN(C(=O)CN1CCc2ccccc2C1)c1c(N)n(Cc2ccccc2)c(=O)[nH]c1=O	-3%	40µM*	5%	-7%	12%	31%
CC(C)c1cc(CNC(=O)c2ccc(OC3CCN(Cc4ccccn4)CC3)cc2)on1	/	?	56µM*	45µM*	2%	2%
COc1cccc(Nc2n[nH]c(=S)s2)c1	-3%	1.4µM*	?	3.2µM*	50µM*	?
CCCCCCCCCCOCC(O)CN (stereo not drawn)	/	1%[12.7 µM]	/	/	0%	/
CC(C)(C)OC(=O)N/N=C\c1cccnc1	/	1.3µM*	-31%	-15%[11.4 µM]	12%	3%
CCOc1cc(N2CCOCC2)c(OCC)cc1NS(=O)(=O)c1ccc(Cl)s1	?	?	50µM*	?	-4%	-2%
Cn1c(=O)[nH]c(=O)c2c1nc(CN1CCN(c3ccccc3F)CC1)n2Cc1ccc(F)cc1	/	2%[59 µM]	-28%	-1%	/	34%
CN(O)/C=C/C(=O)c1ccc(Br)cc1	16%	20µM*	-31%	50µM*	10%	-22%
O=C(NCCSCc1cccc(Cl)c1)C1CCN(S(=O)(=O)Cc2ccccc2)CC1	/	-5%[59 µM]	-1%	-15%	/	4%
O=C(O)c1cccc(Nc2cc(Cl)c3nonc3c2[N+](=O)[O-])c1	15%	32µM*	-17%	-11%	-65%	39%
SMILES	L3MBTL1 inh	G9a block	BAZ2B block	JMJD2A Tudor	Sfp PPTase inh	HP1b chromo inh
CN(CCOc1ccccc1)CCOc1ccccc1	/	11%	-22%	-27%	9%	-19%
CCc1ccc(CN(Cc2ccco2)C(=O)c2cc(-c3ccc(Cl)cc3)on2)cc1	/	29%[59 µM]	4%	2%	/	77%
c1ccc(CN2CCC3(CC2)Nc2ccccc2S3)cc1	?	-40%[59 µM]	?	?	79µM*	-11%
COc1ccc(CCNCC(=O)Nc2ccccc2C(F)(F)F)cc1	52%	2.5µM*	50µM*	3.2µM*	-12%	?
CCOCCn1c(N2CCCC2)nc2c1c(=O)[nH]c(=O)n2C	-3%[2.29 µM]	?	56µM*	-6%	40µM*	18%
CCOc1ccccc1C1N(c2ccc(F)cc2)C(=O)C2CCCN21 (stereo not drawn)	-1%	13%[12.7 µM]	8%	7%	6%	27%
O=[N+]([O-])c1ccc(Cl)c(/C=N/N2CCN(C3c4ccccc4-c4ccccc43)CC2)c1	0%	27%[0.501 µM]	-35%	?	-9%	-12%
C=CCNC(=S)NC(=O)c1csc([N+](=O)[O-])c1	-20%	25µM*	-21%	-31%	56µM*	-15%
Cc1nc2ccc(N)cc2c(=O)n1Cc1ccc(Cl)cc1	/	16%[12.7 µM]	-8%	-20%	6%	43%
Cc1cc(=O)oc2cc(OC3C=CC(C#CC(C)(C)C)OC3CO)ccc12 (stereo not drawn)	/	/	/	/	-7%	/
CC(C)c1ccc(S(=O)(=O)/N=C2/C=CC(=O)c3ccccc32)cc1	/	11µM*	7.9µM*	/	?	/
Cc1ccc(CNC(=O)c2nn(-c3ccc(Cl)cc3)nc2CO)cc1	/	0%[59 µM]	0%	-19%	/	-6%
CC(C)Oc1ccccc1C1C=C(C(=O)O)Nc2ncnn21 (stereo not drawn)	/	14µM*	?	-26%	/	4%
O=C(Nc1ccc(F)cc1)c1ccc2nc[nH]c2c1	17%	-8%	-9%	-9%	1%	25%
COc1ccc(OCCCN2CCCC(C)C2)cc1 (stereo not drawn)	1%	7.1µM*	-35%	-22%[57.1 µM]	0%	?
Cc1c(P(=S)(c2ccccc2)c2ccccc2)c2ccccc2n1C/C=C/c1ccccc1	/	/	/	-2%	/	/
COc1ccc(N2CCN(c3ccc(NC(=O)NN)cc3)CC2)cc1	-13%	45µM*	-36%	?	11%	-3%
Cc1cc2nc3c(=O)[nH]c(=O)nc-3n(C[C@H](O)[C@H](O)[C@H](O)COP(=O)(O)OP(=O)(O)OC[C@H]3O[C@@H](n4cnc5c(N)ncnc54)[C@H](O)[C@@H]3O)c2cc1C	/	-29%[12.7 µM]	/	/	1%	/
O=C(OCC(=O)N1CCN(C(=O)c2ccco2)CC1)c1cc(-c2ccccc2)nc2ccccc12	-6%	?	?	?	-24%	-19%
CC(=O)N(C)c1ccc(N=C2C(=O)Nc3ccccc32)cc1	/	21%	-24%	-27%	2%	24%
